BaF3 tox = parental Ba/F3 cell viability inhibition, counter-screen for JAK2V617F inhibitor project, murine pro-B, CellTiter-Glo luminescence; CellTiter-Glo ATP luminescence; inhibition, % at 5.6 µM; 1.1% of 220,000 active; AID 1486, 2009;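 active = inhibition above a per-campaign cutoff, the mean inhibition of all tested compounds plus 3 SD, cut at about 27% in these data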;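 note: 0% = DMSO wells and 100% = JAK Inhibitor I control wells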
APP transl inh = inhibitors of APP translation via 5'UTR reporter, primary screen, APP 5'UTR luciferase, SH-SY5Y cells | inhibition, % at 2 µM | 0.82% of 190,000 active | SH-SY5Y APP 5'UTR-luciferase reporter, luminescence;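 active = inhibition above a set limit, derived from the sample mean plus 3 SD, cut at about 45% in these data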
KLF5 inh = KLF5 expression inhibitors, primary screen, DLD-1 cells, luminescence; DLD-1 KLF5 promoter-luciferase reporter; inhibition, % at 5 µM; 0.23% of 290,000 active; AID 1700, 2009;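 active = inhibition above a per-plate limit of that plate's mean compound inhibition plus 3 SD, cut at about 60% in these data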;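 note: 0% = DMSO wells and 100% = LY294002 at 200 µM; higher means less KLF5 promoter-driven luciferase light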
Ba/F3 V617F tox = reduced viability of JAK2V617F-dependent Ba/F3 cells, primary screen, JAK2V617F inhibitor project, cell-based, Ba/F3 EpoR-JAK2V617F, luminescence; inhibition, % at 5.6 µM; 1.1% of 220,000 active; ATP luminescence;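 active = inhibition above the campaign mean plus 3 SD over all tested compounds, cut at about 24% in these data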;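 note: cytokine-independent growth of Ba/F3 cells driven by EpoR plus mutant JAK2; 0% = DMSO-treated cells and 100% = JAK inhibitor I control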
IEC-6 tox = cytotoxicity in IEC-6 intestinal epithelial cells, primary screen, cytotoxicity control for KLF5 inhibitor project, cell-based, luminescence; IEC-6 cytotoxicity, luminescence viability; inhibition, % at 5 µM; 0.78% of 290,000 active; AID 1825, 2009; in the data active = inhibition above about 22%;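 note: 0% = plate median of test compound wells and 100% = cytotoxic reference compound wells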
BaF3 parental 2 = parental Ba/F3 cell viability inhibition, counter-screen for JAK2V617F inhibitor project, murine pro-B, CellTiter-Glo luminescence; AID 1520, 2009; inhibition, % at 5.6 µM; cells kept alive by added IL-3; shares compounds with Ba/F3 V617F tox; 31% of 580 active;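 active = cell growth inhibition above the hit limit set in the earlier mutant JAK2 cell screen, cut at about 27% in these data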;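 note: plate controls were DMSO-treated cells for no effect and JAK Inhibitor I control wells for full effect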
JAK2V617F confrm = viability loss in Ba/F3 EpoR-JAK2V617F cells, confirmation, JAK2V617F inhibitor project, cell-based, luminescence, triplicate; shares compounds with Ba/F3 V617F tox; CellTiter-Glo luminescence; inhibition, % at 5.6 µM; 66% of 580 active; AID 1521, 2009;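 active = mean inhibition above the hit cutoff derived in the earlier primary screen, cut at about 25% in these data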;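 note: 0% = DMSO-treated cells and 100% = JAK inhibitor I control wells; higher means lower luminescence from reduced cell ATP and viability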
* hit, by the source's call; x = not tested or not shown. In the library only some 1.9% were active in any assay of this set; here they are far more common.

SMILES	BaF3 tox	APP transl inh	KLF5 inh	Ba/F3 V617F tox	IEC-6 tox	BaF3 parental 2	JAK2V617F confrm
N#C/C(=C\c1ccc(O)c(O)c1)C(=O)NCCCc1ccccc1	4	-3	11	56*	9	-2	87*
CCCOc1ccc(C(=O)C(CN2CCCC2)c2ccccc2)cc1 (stereo not given)	6	92*	-30	65*	6	52*	99*
Cc1[nH]c2ccccc2c(=O)c1C(=O)/C=C/c1ccccc1	-5	x	2	59*	12	20	96*
O=C(O)c1ccc(N/N=C/c2ccc(-c3ccc(Cl)cc3Cl)o2)cc1	13	x	16	30*	11	45*	33*
Cc1ccccc1N1CCN(Cc2c[nH]c3ccccc23)CC1	2	15	-19	35*	2	-5	29*
Cc1ccc2[nH]c3c(N4CCOCC4)ncnc3c2c1	7	1	-33	-1	1	x	x
O=C1/C(=C/c2ccc(O)c(O)c2)SC(=S)N1Nc1ccccc1	-6	-35	-38	38*	-1	-2	67*
CCN(Cc1ccc(OC)c(F)c1)C(=O)CCl	-1	9	-2	39*	-7	13	96*
O=C(COC(=O)c1ccccn1)c1ccc([N+](=O)[O-])cc1	x	x	-49	x	2	x	x
Nc1c(-c2ccccc2)cnn1-c1ccc(C(=O)O)cc1	1	-137	-84	53*	0	-3	-2
CCCNC(=O)COc1coc(CN2CCN(c3ccc(F)cc3)CC2)cc1=O	x	x	-35	x	-4	x	x
COc1ccc([N+](=O)[O-])c(S(=O)(=O)c2ccccc2)n1	-6	x	26	93*	15	34*	85*
CC(=O)NNS(=O)(=O)c1scc(S(=O)(=O)c2ccc(Cl)cc2)c1C	x	x	-34	x	-5	x	x
Clc1ccc(-c2ccc(CNCc3ccccn3)o2)cc1	x	x	-38	x	0	x	x
CN(C)c1ccc(N2C(=NC(=O)CCC3CCCC3)SC3CS(=O)(=O)CC32)cc1 (stereo not given)	x	x	-45	x	2	x	x
O=C(Cc1ccccc1F)NC1CCCN(Cc2ccc(Cl)cc2)C1 (stereo not given)	x	x	-5	x	-2	x	x
CC1CCCCC1NC(=O)CCC(=O)N1CCOc2ccc(Cl)cc21 (stereo not given)	x	x	-55	x	0	x	x
Cc1cccn2cc(COc3ccc(-c4ccccc4)cc3)nc12	25	-44	-41	48*	-12	43*	43*
C=CCOC(=O)C1=C(C)NC(SCC)=C(C#N)C1c1ccc(Cl)cc1 (stereo not given)	-6	-10	6	41*	14	9	29*
CCOc1ccc(NC(=S)NNC(=O)CC(C)O)cc1 (stereo not given)	1	5	-33	26*	0	-2	-5
O=C(Nc1ccc(N2CCOCC2)cc1)c1ccc(Br)o1	x	x	-87	x	-3	x	x
CC(=O)c1ccc2cccc3c2c1N=CN3C	11	1	9	50*	-8	-3	8
CC(C)[C@H](NC(=O)c1ccccc1)C(=O)OCC(=O)N1CCN(C(=O)c2ccco2)CC1	2	-9	-22	-3	-4	x	x
CCOc1ccc(NC(=O)CSC(N)=O)cc1	4	5	-33	74*	-9	-6	12
O=C(N/N=C\c1cccc(Cl)c1)c1n[nH]c2c1CCCC2	7	-156	-90	1	4	x	x
CC1CCc2[nH]c3ccc(C(=O)NCCCOC(C)C)cc3c2C1 (stereo not given)	3	2	-47	0	12	x	x
NS(=O)(=O)c1ccc(Sc2nc3ccccc3s2)c([N+](=O)[O-])c1	21	x	-24	65*	4	36*	93*
CCOC(=O)c1ccc(NC(=O)Nc2ccc(Cl)cn2)cc1	1	-10	16	-2	-2	x	x
O=S(=O)(c1cnc(Cl)c(Cl)c1)N1CCc2ccccc21	-3	x	-12	25*	-2	-6	59*
